We go through 9 compounds from PubChem BioAssay (NCI).

Compounds without any hit were thinned out: in the full panel of roughly 79,000, 15% have a hit. A number with no mark means an inactive call. Calls of active or inactive are those of the source. No stated cut-off is given here; in the data, active means growth inhibition above about 70%; inactive means the rest.

Assay [1] can be described thus: NCI Yeast Anticancer Drug Screen. Data for the rad50 strain (AID 155).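 Further: 0% = growth of vehicle-only cultures of the same strain.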 The settings on record: S. cerevisiae rad50 strain growth inhibition, hits give high values. In outline:
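Vehicle-treated cultures provide the reference for the growth inhibition reported for compound-exposed, repair-deficient yeast.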

A short description of assay [2]: NCI Yeast Anticancer Drug Screen. Data for the mec2-1 strain (AID 157). Conditions: S. cerevisiae mec2-1 strain, hits give high values. In outline:
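Mutant yeast (mec2-1) grown with compound; growth inhibition relative to vehicle control reported.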

The nature of assay [3]: NCI Yeast Anticancer Drug Screen. Data for the sgs1 mgt1 strain (AID 161).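 Further: 0% = growth of cultures given vehicle only.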 The settings on record: S. cerevisiae sgs1 mgt1 strain, hits give high values. Put shortly:
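This yeast growth screen uses a strain with defined DNA-repair lesions; compound-treated growth is compared with vehicle-treated growth.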

Assay [4] is described as follows: NCI Yeast Anticancer Drug Screen. Data for the cln2 rad14 strain (AID 165).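 Further: 0% = growth equal to vehicle treated cultures.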 The settings on record: S. cerevisiae cln2 rad14 strain, hits give high values. In outline: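 Readout is yeast growth inhibition versus vehicle-treated controls, using a strain with cln2 and rad14 alterations exposed to compound.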
Assay [5] in a line: NCI Yeast Anticancer Drug Screen. Data for the bub3 strain (AID 167). The settings on record: S. cerevisiae bub3 mutant strain, hits give high values. Put shortly: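 Mutant yeast screening strain plus compound; vehicle-treated cultures serve as the 0% inhibition reference.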
Assay [6] is described as follows: NCI Yeast Anticancer Drug Screen. Data for the mlh1 rad18 strain (AID 175). The settings on record: S. cerevisiae mlh1 rad18 strain growth inhibition, hits give high values. Put shortly:
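Genetically defined yeast (DNA repair-deficient) exposed to compounds; growth inhibition determined relative to vehicle.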

The mark [7] stands for this setting: at 5.0 µM (retest, dose inferred, filed as 0.5).
Setting [8] is: at 50.0 µM (retest, dose inferred, filed as 5.0).

Take `CSc1ncc2c(n1)-c1ccccc1OC2NC1CC1` (configuration not stated): the growth inhibition was 24% in assay [1] (setting [7]); 22% in assay [1] (setting [8]); 71.5% (active) in assay [1] (at 50.0 µM); 18% in assay [2] (setting [7]); 16% in assay [2] (setting [8]); 62.5% in assay [2] (at 50.0 µM). Moreover, the growth inhibition was 17% in assay [3] (setting [7]); 20% in assay [3] (setting [8]); 11.3% in assay [3] (at 50.0 µM); 26% in assay [4] (setting [7]); 27% in assay [4] (setting [8]); -2.85% in assay [4] (at 50.0 µM). Further, the growth inhibition was 24% in assay [5] (setting [7]); 28% in assay [5] (setting [8]); 14.6% in assay [5] (at 50.0 µM); 18% in assay [6] (setting [7]); 12% in assay [6] (setting [8]); -7.35% in assay [6] (at 50.0 µM).
On to `O=C1COC(=O)/C1=C\C=C\c1ccccc1`, for which the growth inhibition in assay [1] (setting [7]) is 5%; in assay [1] (setting [8]) it was 55%; in assay [1] (at 50.0 µM), 95.6% (active); in assay [2] (setting [7]), 8%; in assay [2] (setting [8]), 84% (active); in assay [2] (at 50.0 µM), 91% (active). In addition, the growth inhibition was 13% in assay [3] (setting [7]); 78% (active) in assay [3] (setting [8]); 99% (active) in assay [3] (at 50.0 µM); 1% in assay [4] (setting [7]); 94% (active) in assay [4] (setting [8]); 95.4% (active) in assay [4] (at 50.0 µM). The growth inhibition was -5% in assay [5] (setting [7]); 43% in assay [5] (setting [8]); 97.2% (active) in assay [5] (at 50.0 µM); 2% in assay [6] (setting [7]); 68% in assay [6] (setting [8]); 99% (active) in assay [6] (at 50.0 µM).
For `CCC(c1ccc(Cl)cc1)C(C#N)c1ccccc1` (configuration not stated), the growth inhibition in assay [1] (setting [7]) is 6%; in assay [1] (setting [8]), 40%; in assay [1] (at 50.0 µM), 76.7% (active); in assay [2] (setting [7]) it was 7%; in assay [2] (setting [8]), 34%; in assay [2] (at 50.0 µM) it was 49.2%. The growth inhibition in assay [3] (setting [7]) is 3%; in assay [3] (setting [8]) it was 53%; in assay [3] (at 50.0 µM), 69.4%; in assay [4] (setting [7]) it was 2%; in assay [4] (setting [8]), 3%; in assay [4] (at 50.0 µM), -0.6%. Moreover, the growth inhibition is 1% in assay [5] (setting [7]); 3% in assay [5] (setting [8]); 40.4% in assay [5] (at 50.0 µM); 7% in assay [6] (setting [7]); 30% in assay [6] (setting [8]); 59% in assay [6] (at 50.0 µM).
As to `COc1ccccc1/C=C1\Sc2scc(-c3ccc(O)c(O)c3)[n+]2C1=O`, the growth inhibition was -5% in assay [1] (setting [7]); 99% (active) in assay [1] (setting [8]); 98.9% (active) in assay [1] (at 50.0 µM); -8% in assay [2] (setting [7]); 99% (active) in assay [2] (setting [8]); 98.9% (active) in assay [2] (at 50.0 µM). The growth inhibition in assay [3] (setting [7]) was -11%; in assay [3] (setting [8]), 99% (active); in assay [3] (at 50.0 µM), 99.3% (active); in assay [4] (setting [7]) it was -7%; in assay [4] (setting [8]), 99% (active); in assay [4] (at 50.0 µM) it was 97.2% (active). Further, the growth inhibition is -14% in assay [5] (setting [7]); 99% (active) in assay [5] (setting [8]); 98.8% (active) in assay [5] (at 50.0 µM); 7% in assay [6] (setting [7]); 99% (active) in assay [6] (setting [8]); 99% (active) in assay [6] (at 50.0 µM).
As to `O=C(O)C(SC1=NNC2(C(=O)N1)c1ccccc1-c1ccccc12)SC1=NNC2(C(=O)N1)c1ccccc1-c1ccccc12`, the growth inhibition is 4% in assay [1] (setting [7]); 96% (active) in assay [1] (setting [8]); 97.5% (active) in assay [1] (at 50.0 µM); -19% in assay [2] (setting [7]); 92% (active) in assay [2] (setting [8]); 96.3% (active) in assay [2] (at 50.0 µM). Also, the growth inhibition is 2% in assay [3] (setting [7]); 96% (active) in assay [3] (setting [8]); 97.4% (active) in assay [3] (at 50.0 µM); 4% in assay [4] (setting [7]); 66% in assay [4] (setting [8]); 95.8% (active) in assay [4] (at 50.0 µM). In addition, the growth inhibition is 9% in assay [5] (setting [7]); 93% (active) in assay [5] (setting [8]); 98% (active) in assay [5] (at 50.0 µM); -15% in assay [6] (setting [7]); 95% (active) in assay [6] (setting [8]); 97.3% (active) in assay [6] (at 50.0 µM).
Regarding `Cc1c(Cl)ccc2c(C(O)CNCc3ccccc3)cc(-c3ccc(Cl)cc3)nc12` (configuration not stated), the growth inhibition in assay [1] (setting [7]) is 44%; in assay [1] (setting [8]), 95% (active); in assay [1] (at 50.0 µM), 98.5% (active); in assay [2] (setting [7]) it was 58%; in assay [2] (setting [8]), 95% (active); in assay [2] (at 50.0 µM), 91% (active). For the same compound, the growth inhibition is 66% in assay [3] (setting [7]); 92% (active) in assay [3] (setting [8]); 97.1% (active) in assay [3] (at 50.0 µM); 17% in assay [4] (setting [7]); 94% (active) in assay [4] (setting [8]); 93.8% (active) in assay [4] (at 50.0 µM). Besides, the growth inhibition in assay [5] (setting [7]) is 26%; in assay [5] (setting [8]), 95% (active); in assay [5] (at 50.0 µM) it was 12.1%; in assay [6] (setting [7]) it was 59%; in assay [6] (setting [8]), 95% (active); in assay [6] (at 50.0 µM), 96.5% (active).
As for `CCCCCCCCCCn1cc[nH]c1=S`, the growth inhibition was 47% in assay [1] (setting [7]); 99% (active) in assay [1] (setting [8]); 99% (active) in assay [1] (at 50.0 µM); 47% in assay [2] (setting [7]); 99% (active) in assay [2] (setting [8]); 99.2% (active) in assay [2] (at 50.0 µM). Besides, the growth inhibition was 72% (active) in assay [3] (setting [7]); 99% (active) in assay [3] (setting [8]); 99.3% (active) in assay [3] (at 50.0 µM); 18% in assay [4] (setting [7]); 99% (active) in assay [4] (setting [8]); 98.8% (active) in assay [4] (at 50.0 µM). Besides, the growth inhibition in assay [5] (setting [7]) was 72% (active); in assay [5] (setting [8]) it was 99% (active); in assay [5] (at 50.0 µM) it was 99.2% (active); in assay [6] (setting [7]), 59%; in assay [6] (setting [8]), 98% (active); in assay [6] (at 50.0 µM), 99.3% (active).
Regarding `CS/C(C#N)=C(\C#N)SC`, the growth inhibition in assay [1] (setting [7]) was 10%; in assay [1] (setting [8]), 78% (active); in assay [1] (at 50.0 µM), 79.2% (active); in assay [2] (setting [7]) it was 3%; in assay [2] (setting [8]), 27%; in assay [2] (at 50.0 µM), 16.3%. The growth inhibition in assay [3] (setting [7]) is 2%; in assay [3] (setting [8]), 23%; in assay [3] (at 50.0 µM), 67.6%; in assay [4] (setting [7]) it was 3%; in assay [4] (setting [8]), 12%; in assay [4] (at 50.0 µM) it was 23.6%. Moreover, the growth inhibition in assay [5] (setting [7]) was 2%; in assay [5] (setting [8]), 59%; in assay [5] (at 50.0 µM), 53.1%; in assay [6] (setting [7]) it was 7%; in assay [6] (setting [8]), 35%; in assay [6] (at 50.0 µM) it was 43.5%.
Turning to `O=C(CC(O)(CC(=O)OCc1ccccc1)C(=O)OCc1ccccc1)OCc1ccccc1`, the growth inhibition is -3% in assay [1] (setting [7]); -23% in assay [1] (setting [8]); 99.2% (active) in assay [1] (at 50.0 µM); -2% in assay [2] (setting [7]); -27% in assay [2] (setting [8]); 99.5% (active) in assay [2] (at 50.0 µM). The growth inhibition in assay [3] (setting [7]) is -4%; in assay [3] (setting [8]), -22%; in assay [3] (at 50.0 µM), 99.1% (active); in assay [4] (setting [7]) it was 11%; in assay [4] (setting [8]), -10%; in assay [4] (at 50.0 µM) it was 98.2% (active). Moreover, the growth inhibition in assay [5] (setting [7]) is -1%; in assay [5] (setting [8]), -34%; in assay [5] (at 50.0 µM), 99.4% (active); in assay [6] (setting [7]), 3%; in assay [6] (setting [8]), -9%; in assay [6] (at 50.0 µM), 99% (active).
